The results in this text go back to PubChem BioAssay (NCI).

Test [1] in a line: NCI Yeast Anticancer Drug Screen. Data for the rad50 strain (AID 155).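 Further: 0% = growth of vehicle-only cultures of the same strain.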 Conditions: S. cerevisiae rad50 strain growth inhibition; at 50.0 µM; active compounds read high. Summed up: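 Vehicle-treated cultures provide the reference for the growth inhibition reported for compound-exposed, repair-deficient yeast.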
Test [2] can be described thus: NCI Yeast Anticancer Drug Screen. Data for the mec2-1 strain (AID 157). Conditions: S. cerevisiae mec2-1 strain, at 50.0 µM, active compounds read high. Summed up:
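Yeast mec2-1 mutant treated with compound. Readout: growth inhibition vs vehicle controls.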

Test [3] in a line: NCI Yeast Anticancer Drug Screen. Data for the sgs1 mgt1 strain (AID 161).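 Further: 0% = growth of cultures given vehicle only.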 The conditions noted are these: S. cerevisiae sgs1 mgt1 strain, at 50.0 µM, active compounds read high. In short, it runs like this:
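Genetically altered yeast, compound exposure, growth inhibition relative to vehicle.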

Test [4] can be described thus: NCI Yeast Anticancer Drug Screen. Data for the cln2 rad14 strain (AID 165).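 Further: 0% = growth equal to vehicle treated cultures.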 Conditions: S. cerevisiae cln2 rad14 strain, at 50.0 µM, active compounds read high. In short, it runs like this:
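cln2 rad14 yeast strain; compound exposure; growth inhibition read vs vehicle controls.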

Test [5] in a line: NCI Yeast Anticancer Drug Screen. Data for the bub3 strain (AID 167). The conditions noted are these: S. cerevisiae bub3 mutant strain, at 50.0 µM, active compounds read high. Summed up: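 Mutant yeast screening strain plus compound; vehicle-treated cultures serve as the 0% inhibition reference.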
The nature of test [6]: NCI Yeast Anticancer Drug Screen. Data for the mlh1 rad18 strain (AID 175). The conditions noted are these: S. cerevisiae mlh1 rad18 strain growth inhibition; at 50.0 µM; active compounds read high. Summed up: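 Yeast w/ defined DNA-repair lesions; compound exposure; growth vs vehicle controls → % inhibition.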

The panel holds about 79,000 compounds, 15% with a hit somewhere; the sample as a whole holds those more often. A number with no mark means an inactive call. Calls of active or inactive are those of the source. No stated cut-off is given here; in the data, active means growth inhibition above about 70%; inactive means the rest.

For `C(=C\CSc1ccccn1)/CSc1ccccn1`, the growth inhibition is 50% in test [1]; 6.4% in test [2]; 56.6% in test [3]; 18.6% in test [4]; 49.4% in test [5]; 25% in test [6].
As for `CC(=O)OCC(OC(C)=O)C(OC(C)=O)C(/C=C/N=[N+]([O-])c1ccccc1)OC(C)=O` (stereo unspecified), the growth inhibition in test [1] is 49%; in test [2] it was 31.5%; in test [3], 45.5%; in test [4], 42.6%; in test [5] it was 48.6%; in test [6] it was 44.9%.
On to `C=CC(C)C(C)C` (stereo unspecified), for which the growth inhibition in test [1] is 3.15%; in test [2] it was 0.4%; in test [3], -7.55%; in test [4] it was 4.3%; in test [5], 8.65%; in test [6], -4.8%.
Turning to `CCCCC(=O)CCC(=O)O`, the growth inhibition in test [1] was 9.7%; in test [2], 11.6%; in test [3], 4.95%; in test [4], 13.8%; in test [5], 9.7%; in test [6], 12.7%.
Consider `CC(=O)Oc1ccc2c(c1)C(=O)CCCCCC(=O)O2`, for which the growth inhibition is 19.2% in test [1]; 4.2% in test [2]; 6.85% in test [3]; -0.25% in test [4]; -2.4% in test [5]; -10.8% in test [6].
`COc1c(C)c(C)c(Br)c(C)c1C`: the growth inhibition was 6.35% in test [1]; 7.65% in test [2]; 6.7% in test [3]; 15.6% in test [4]; 0.55% in test [5]; 12.2% in test [6].
In the case of `CC1(C)C(=O)/C=C\C(=O)C(C)(C)C(=O)/C=C\C(=O)C(C)(C)C2=CC=C(O2)C(C)(C)C(=O)/C=C\C1=O`, the growth inhibition in test [1] was 14.9%; in test [2] it was 12.2%; in test [3], -2.4%; in test [4], 20.9%; in test [5], 7.9%; in test [6], 14.4%.
Take `CC1CC(C#N)=C(NC#N)NC1=O` (stereo unspecified): the growth inhibition in test [1] was -0.5%; in test [2] it was 12.4%; in test [3] it was 19.2%; in test [4], 5.55%; in test [5] it was -0.75%; in test [6] it was 9.4%.
For `FC(F)(F)c1cccc(C=NC23CC4CC(CC(C4)C2)C3)c1`, the growth inhibition in test [1] is -16.4%; in test [2] it was -14.6%; in test [3], -2.05%; in test [4] it was 10.4%; in test [5], -30%; in test [6] it was 8.75%.
For the molecule `N#C/C(=C\c1cccc(N)c1)c1ccccc1`, the growth inhibition in test [1] was 45.4%; in test [2] it was 57.9%; in test [3], 73.7% (active); in test [4], 30.1%; in test [5], 88% (active); in test [6], 80% (active).
Consider `Cc1c(C)c(CSC#N)c(C)c(C)c1CSC#N`, for which the growth inhibition in test [1] is 53.8%; in test [2], -13.6%; in test [3], -10.1%; in test [4], -1.9%; in test [5], 8.2%; in test [6], 8.55%.
Regarding `COC(=O)c1cc([N+](=O)[O-])c(Br)s1`, the growth inhibition is 99.3% (active) in test [1]; 99.6% (active) in test [2]; 99.6% (active) in test [3]; 99.5% (active) in test [4]; 99.3% (active) in test [5]; 99.3% (active) in test [6].
In the case of `COc1nc2c(c(=O)n1C)N(C(C)=O)C1C(N2)OCC(OC(C)=O)C1OC(C)=O` (stereo unspecified), the growth inhibition in test [1] was -13.4%; in test [2], 8.65%; in test [3], -2.55%; in test [4], 5.45%; in test [5] it was -7.6%; in test [6] it was -32.1%.
In the case of `COC1(OC)N=C(N)C2(C#N)/C(=N/N(C)C)CC(C)C12C#N` (stereo unspecified), the growth inhibition was 11.9% in test [1]; 4.35% in test [2]; -18.4% in test [3]; -16.1% in test [4]; -22.8% in test [5]; -40.7% in test [6].
Regarding `C[Si](C)(C)C#CCOC=C1CC1`, the growth inhibition in test [1] is 26%; in test [2] it was -39.5%; in test [3] it was -27.2%; in test [4] it was 9.15%; in test [5], -11.7%; in test [6], -34.5%.
As for `CC(CO)(CO)CN1CCCCC1`, the growth inhibition in test [1] is -2.25%; in test [2], 5.2%; in test [3] it was -1.85%; in test [4] it was -36.5%; in test [5] it was -12.4%; in test [6] it was 1.8%.
As for `C1C2CC3CC1CC(c1nn4c(C56CC7CC(CC(C7)C5)C6)nnc4s1)(C2)C3`, the growth inhibition is -20.4% in test [1]; -12.8% in test [2]; -9.1% in test [3]; 11.2% in test [4]; -12.4% in test [5]; -17.9% in test [6].
In the case of `O=C1CC(c2ccccc2)Oc2ccccc21` (stereo unspecified), the growth inhibition in test [1] was -24.5%; in test [2], -58.1%; in test [3] it was -16.8%; in test [4], 8.2%; in test [5] it was -25.2%; in test [6], -24.1%.
As to `O=C(O)CCN1C(=S)CSC1=S`, the growth inhibition in test [1] was -5.35%; in test [2], -18.4%; in test [3] it was -38.5%; in test [4], 8.9%; in test [5], -33.9%; in test [6] it was -24.2%.
On to `O=C(Nc1ccc(Cl)cc1)Nc1nnc2nc(C(C(=O)c3ccc(O)cc3O)c3nc4nnc(NC(=O)Nc5ccc(Cl)cc5)n4[nH]c3=O)c(=O)[nH]n12`, for which the growth inhibition was 25.6% in test [1]; 39.9% in test [2]; 44.2% in test [3]; 60.9% in test [4]; 14.7% in test [5]; 12.3% in test [6].
Regarding `Nc1nc[n+](Cc2ccccc2)c2ncn(Cc3ccccc3)c12`, the growth inhibition in test [1] was -5.6%; in test [2] it was -23.6%; in test [3], -11.2%; in test [4], -9.25%; in test [5] it was -14.7%; in test [6], 3.5%.
